GLP-1R agonist – GLP-1 receptor (human) agonism. hit rate 0.007% among 380,000. P43220. AID 624172. HEK293 GLP-1R CRE-luciferase, luminescence, 4-6 h; cells express a hypersensitive GLP-1R form. Potency, µM (titrated, usually from 45.6 µM), for the others: at the highest dose activation, usual class: activators; also: % of control where 0% means no effect
Target sequence (P43220 whole entry, looked up): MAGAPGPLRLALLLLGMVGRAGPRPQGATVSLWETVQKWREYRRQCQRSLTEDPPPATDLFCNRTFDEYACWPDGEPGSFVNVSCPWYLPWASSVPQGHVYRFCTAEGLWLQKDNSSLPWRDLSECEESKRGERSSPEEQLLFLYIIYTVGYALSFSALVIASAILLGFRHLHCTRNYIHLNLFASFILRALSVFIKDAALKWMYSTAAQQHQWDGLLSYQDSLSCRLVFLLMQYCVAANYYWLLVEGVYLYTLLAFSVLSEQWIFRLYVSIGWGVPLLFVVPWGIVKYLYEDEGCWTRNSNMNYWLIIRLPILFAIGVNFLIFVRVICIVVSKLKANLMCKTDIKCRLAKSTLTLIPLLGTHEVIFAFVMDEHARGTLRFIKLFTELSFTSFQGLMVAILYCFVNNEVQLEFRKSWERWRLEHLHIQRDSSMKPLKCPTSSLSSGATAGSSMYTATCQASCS
BRCA1 expr up – BRCA1 expression activation | MCF7-BRCA1-FFLuc reporter, luminescence, 48 h; response scale: scaled: vehicle 0%, 10 µM genistein 100% | Potency, µM (series often up to 46.1 µM), inactives show at the top dose activation, hits mostly activators | hit rate 1.1% among 380,000; also: nearly all actives have a fitted effect of over 80% in size
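Reporter cells (MCF7, BRCA1 promoter-firefly luciferase) received library compounds across a concentration series for 48 h. End-point luminescence was measured and concentration-effect curves derived after normalization.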
GLP1R cytotox – cytotoxicity counter-screen for GLP-1 receptor inverse agonists; HEK293 cAMP-luciferase reporter cells, luminescence, 24 h; Potency, µM (series often up to 38.3 µM), for inactives: at the highest dose activity change, negative = inhibition, most hits filed as inhibitors; hit rate 0.13% among 410,000;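 also: loss of luciferase light is scored as toxicity; % is scaled to controls: 0 for no effect and ±100 for the full control effect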
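Step one: seed cells (200 cells/uL, DMEM with 10% Nu serum, 1% pen-strep). Step two: 12-hour incubation at 37 deg C. Step three: pin 23 nL compound, incubate 24 hr. Step four: add luciferase reagent, read luminescence 12 min later.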
GLP1R inv ag – GLP-1 receptor (human) inverse agonism; Potency, µM (series often up to 38.3 µM), inactives show at the top dose activity change, negative = inhibition, usual class: inhibitors; hit rate 1.6% among 410,000; HEK293 GLP-1R CRE-luciferase, luminescence, 24 h; GLP-1R form is constitutively active; P43220; also: % is scaled to controls: 0 for no effect and ±100 for the full control effect; nearly all actives have a fitted effect of over 55% in size
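qHTS in 1536-well format: reporter HEK293 cells expressing constitutive GLP-1R activity in DMEM + 10% Nu serum, 24 hr with compounds at 37 deg C, luminescence read after 12 min with detection reagent.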
Active calls of the source: *; ? = inconclusive; nt = not tested or not shown. A selection: hits, their analogues and other compounds. The true share with any hit is near 2.6%. Calls follow the shape of the dose curve; as a rule, active = well fitted curve in the direction sought with a large enough effect; inconclusive = small, poorly fitted or top-dose-only effect, or another doubt; inactive = no such curve, though single readings can be large; an effect the other way counts as inactive or inconclusive. Potency is read from the fitted curve at half-maximal effect.

SMILES	GLP-1R agonist	BRCA1 expr up	GLP1R cytotox	GLP1R inv ag
CN(C)CCCN(C(=O)c1ccco1)c1nc2ccc(Br)cc2s1	8%	-34%	?	3.2µM*
CN(C(=O)c1cccc(NC(=O)Cc2cccc(NC(=O)C3CCCN(C(=O)C4CCC4)C3)c2)c1)C1CCC1 (stereo not drawn)	3%	2%	-19%	17%
O=C(COc1ccccc1)NC1CCCCCCC1	5%	68%	0%	11µM*
COc1cccc(C(C)NC(=O)Nc2ccccc2Cl)c1 (stereo not drawn)	-1%	-16%	23%	13µM*
O=C(Nc1ccc2c(c1)OCO2)c1cncc(Br)c1	1%	10µM*	6%	0%
CCOc1ccc(C2c3[nH]c4ccccc4c3CCN2C(=O)CSCc2ccc(F)cc2)cc1 (stereo not drawn)	nt	nt	-12%	2.8µM*
CC(=O)N/N=C/C1=CCC2CC1C2(C)C (stereo not drawn)	7%	5%	-4%	17%
CCOc1ccccc1NC(=O)C1CCN(S(C)(=O)=O)CC1	-2%	-2%	3%	13%
COc1cccc(-c2cnc3cccnn23)c1	-1%	13µM*	7%	19%
Cc1ccc(S(=O)(=O)c2ccc(Oc3cccc(C)c3)cc2)cc1	-4%	-33%	-3%	10µM*
O=C(Nc1cccc(Br)c1)c1ccc(CN2CCc3ccccc3C2)cc1	1%	10%	-15%	2.2µM*
CCOc1ccc(N(CC(=O)Nc2ccccc2)S(C)(=O)=O)cc1	5%	49%	18%	-16%
O=C(NCCc1ccc([N+](=O)[O-])cc1)c1ccccc1	-4%	40%	1%	4%
CCOc1cc(CN2CCN(S(=O)(=O)c3ccc(C)cc3)CC2)ccc1OC	nt	nt	-3%	11%
COCCCNC(=O)C1CCN(C(=O)c2oc3cc4sc(N(C)C)nc4cc3c2C)CC1	7%	11µM*	-20%	4%
CC(=O)NC(c1cccc(F)c1)c1nc(-c2cc3ccccc3o2)cs1 (stereo not drawn)	-3%	-37%	-30%	?
O=C(NCCCN1CCOCC1)c1cc2c(s1)CCCC2	11%	55%	-12%	-8%
O=C(CSc1nc2ccccc2nc1SCC(=O)N1CCOCC1)N1CCOCC1	2%	-18%	-4%	0%
O=C(NN=Cc1ccc(Cl)cc1Cl)C1CC1	20%	-16%	-12%	-14%
CSCCC(C(=O)NCc1ccccc1)n1c(C2CCN(C(C)=O)CC2)nc2ccccc21 (stereo not drawn)	nt	nt	-6%	-7%
Cc1cccc(N2CCN(C(=O)C3CCCCC3)CC2)c1C	-1%	-13%	6%	10µM*
CC(C)NC(=O)C1CCC(Cn2c(=O)c3sccc3n(CC(=O)N3CCCC3)c2=O)CC1 (stereo not drawn)	nt	nt	-16%	8%
COc1ccc(NC(=O)CC2C(=O)N(C)C(=S)N2CCc2ccc(F)cc2)cc1 (stereo not drawn)	5%	-62%	-21%	11µM*
Cc1cc(C(=O)CSc2nnnn2C)c(C)n1Cc1ccco1	0%	4.5µM*	13%	-10%
Cc1cc(C)c(S(=O)(=O)Nc2ccc3c4c(cccc24)CC3)c(C)c1	5%	-79%	-33%	4.5µM*
Cc1ccc(/C(N)=N/OC(=O)c2ccc(F)cc2)cc1	-11%	10µM*	0%	2%
O=C(NCCO)c1cccc(-c2cnc3cccnn23)c1	-7%	-7%	0%	18%
CCc1ccc(-c2[nH]nc3nc(-c4cc(OC)ccc4OC)cc(C(=O)O)c23)cc1	nt	nt	0%	15%

Source: PubChem BioAssay
